# Experimental data published in paper PMC7862700, “An all-to-all approach to the identification of sequence-specific readers for epigenetic DNA modifications on cytosine”.
# Experiments:
# Assay in all cases: DAPPL (digital affinity profiling via proximity ligation, sequencing); 10 mM Tris-HCl pH 7.5, 50 mM NaCl, 1 mM DTT, 4% glycerol, room temperature, 30 min; GST-TFs on glutathione beads, 16-mer random dsDNA library, 0.1% formaldehyde crosslink after washing; high values mean tight binding
# Settings in all cases: protein: recombinant; tags: N-terminal GST; dsDNA, one strand shown
# [1] = target: T1, ELK4 (Homo sapiens, UniProt P28324-2 1-405)
# T1 sequence: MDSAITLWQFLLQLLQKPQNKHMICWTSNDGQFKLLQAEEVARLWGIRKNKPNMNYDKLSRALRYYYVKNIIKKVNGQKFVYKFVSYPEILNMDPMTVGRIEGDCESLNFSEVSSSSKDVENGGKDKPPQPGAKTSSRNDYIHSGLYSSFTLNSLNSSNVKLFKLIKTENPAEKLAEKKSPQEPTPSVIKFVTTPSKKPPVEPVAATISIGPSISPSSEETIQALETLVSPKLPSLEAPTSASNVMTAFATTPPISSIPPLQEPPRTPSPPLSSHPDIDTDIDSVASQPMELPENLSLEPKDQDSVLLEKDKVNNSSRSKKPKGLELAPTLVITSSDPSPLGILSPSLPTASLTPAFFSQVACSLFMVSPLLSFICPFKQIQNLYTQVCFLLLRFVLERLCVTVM
# In short: (§1)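 Yeast served to express human transcription factors as GST fusions, which were then captured on glutathione beads and labelled with DNA barcodes. Pooled with a tag-only sample, they were incubated with 200 nmole of a 16-mer random double-stranded DNA library for 30 min at room temperature in Tris/NaCl/DTT/glycerol buffer, washed, crosslinked with 0.1% formaldehyde, ligated by proximity, amplified by PCR and sequenced. Dividing each hexamer's read frequency for a factor by its frequency for the tag-only sample gives the binding signal.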
# [2] = target: T2, ETV2 (Homo sapiens, UniProt O00321 1-342)
# T2 sequence: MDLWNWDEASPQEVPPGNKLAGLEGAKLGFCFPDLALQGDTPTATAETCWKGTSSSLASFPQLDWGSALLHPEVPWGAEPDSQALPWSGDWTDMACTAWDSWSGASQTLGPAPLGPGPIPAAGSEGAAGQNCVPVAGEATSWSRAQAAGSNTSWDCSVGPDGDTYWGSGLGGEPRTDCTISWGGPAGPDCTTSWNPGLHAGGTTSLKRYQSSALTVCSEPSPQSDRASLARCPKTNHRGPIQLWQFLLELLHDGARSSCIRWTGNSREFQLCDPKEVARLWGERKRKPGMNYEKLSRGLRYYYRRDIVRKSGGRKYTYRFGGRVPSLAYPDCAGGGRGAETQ
# In short: as §1
# [3] = target: T3, ELF3 (Homo sapiens, UniProt P78545 1-371)
# T3 sequence: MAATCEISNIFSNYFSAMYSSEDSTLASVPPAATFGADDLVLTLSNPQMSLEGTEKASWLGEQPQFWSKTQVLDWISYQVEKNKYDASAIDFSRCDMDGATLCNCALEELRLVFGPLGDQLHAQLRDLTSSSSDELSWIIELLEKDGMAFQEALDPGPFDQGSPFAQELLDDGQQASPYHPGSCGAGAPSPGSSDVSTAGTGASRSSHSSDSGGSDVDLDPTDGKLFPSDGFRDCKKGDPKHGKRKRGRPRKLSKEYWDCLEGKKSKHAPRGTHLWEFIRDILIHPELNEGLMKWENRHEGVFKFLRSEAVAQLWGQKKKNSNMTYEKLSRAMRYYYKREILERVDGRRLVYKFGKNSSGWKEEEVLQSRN
# In short: as §1
# [4] = target: ETV1 (Homo sapiens, UniProt P50549 1-477)
# Sequence of ETV1 (P50549 whole entry): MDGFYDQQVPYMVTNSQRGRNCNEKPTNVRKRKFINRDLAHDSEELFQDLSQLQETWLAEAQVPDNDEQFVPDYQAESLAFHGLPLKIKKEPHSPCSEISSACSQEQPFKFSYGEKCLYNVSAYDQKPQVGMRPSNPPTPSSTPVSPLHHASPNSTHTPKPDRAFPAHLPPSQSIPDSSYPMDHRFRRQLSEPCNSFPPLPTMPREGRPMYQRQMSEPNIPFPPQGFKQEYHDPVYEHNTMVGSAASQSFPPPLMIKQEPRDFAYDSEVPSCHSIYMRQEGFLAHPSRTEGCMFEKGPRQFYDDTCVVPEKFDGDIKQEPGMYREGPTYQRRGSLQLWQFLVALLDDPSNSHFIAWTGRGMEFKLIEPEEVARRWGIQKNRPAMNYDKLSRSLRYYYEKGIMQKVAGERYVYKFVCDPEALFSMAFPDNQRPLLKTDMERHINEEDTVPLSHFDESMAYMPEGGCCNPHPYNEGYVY
# In short: as §1
# [5] = target: T4, ERF (Homo sapiens, UniProt P50548 1-548)
# T4 sequence: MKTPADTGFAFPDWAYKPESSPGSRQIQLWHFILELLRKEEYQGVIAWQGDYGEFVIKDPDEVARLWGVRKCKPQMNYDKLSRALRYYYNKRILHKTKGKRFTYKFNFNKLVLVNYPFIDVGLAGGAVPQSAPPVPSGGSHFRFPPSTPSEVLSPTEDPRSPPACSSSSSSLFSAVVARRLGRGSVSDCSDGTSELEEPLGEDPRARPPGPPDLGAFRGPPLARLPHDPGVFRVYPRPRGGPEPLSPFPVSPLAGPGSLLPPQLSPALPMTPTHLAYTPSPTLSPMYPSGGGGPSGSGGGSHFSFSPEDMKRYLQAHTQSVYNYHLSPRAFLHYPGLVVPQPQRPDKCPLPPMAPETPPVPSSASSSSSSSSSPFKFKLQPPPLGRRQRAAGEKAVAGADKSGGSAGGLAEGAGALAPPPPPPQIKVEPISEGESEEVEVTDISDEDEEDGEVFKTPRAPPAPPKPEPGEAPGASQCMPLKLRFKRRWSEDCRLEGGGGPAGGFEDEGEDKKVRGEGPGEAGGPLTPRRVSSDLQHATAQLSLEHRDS
# In short: as §1
# [6] = target: T5, ETV3L (Homo sapiens, UniProt Q6ZN32 1-361)
# T5 sequence: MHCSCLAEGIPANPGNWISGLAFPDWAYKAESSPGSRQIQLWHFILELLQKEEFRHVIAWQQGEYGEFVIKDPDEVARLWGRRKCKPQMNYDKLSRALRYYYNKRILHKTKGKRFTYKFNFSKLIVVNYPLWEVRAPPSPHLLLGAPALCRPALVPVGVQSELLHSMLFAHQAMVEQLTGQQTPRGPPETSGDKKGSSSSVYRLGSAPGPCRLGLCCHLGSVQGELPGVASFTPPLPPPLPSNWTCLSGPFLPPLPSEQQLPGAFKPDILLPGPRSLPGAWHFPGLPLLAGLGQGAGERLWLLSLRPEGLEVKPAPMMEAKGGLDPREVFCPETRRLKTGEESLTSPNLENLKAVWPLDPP
# In short: as §1
# [7] = target: T6, ETS2 (Homo sapiens, UniProt P15036 1-469)
# T6 sequence: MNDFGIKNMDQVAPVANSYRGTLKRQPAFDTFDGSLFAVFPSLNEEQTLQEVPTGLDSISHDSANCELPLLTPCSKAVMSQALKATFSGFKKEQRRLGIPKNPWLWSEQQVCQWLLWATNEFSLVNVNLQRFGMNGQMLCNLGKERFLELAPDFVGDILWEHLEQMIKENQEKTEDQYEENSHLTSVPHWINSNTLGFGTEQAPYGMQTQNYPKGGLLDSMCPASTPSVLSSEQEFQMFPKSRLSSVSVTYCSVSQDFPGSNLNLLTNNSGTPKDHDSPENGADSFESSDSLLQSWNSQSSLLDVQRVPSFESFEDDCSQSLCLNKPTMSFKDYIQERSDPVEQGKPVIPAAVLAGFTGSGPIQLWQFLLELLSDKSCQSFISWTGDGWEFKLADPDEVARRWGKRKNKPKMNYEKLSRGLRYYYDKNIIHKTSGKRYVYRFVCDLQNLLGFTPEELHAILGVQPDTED
# In short: as §1
# [8] = target: T7, ETV7 (Homo sapiens, UniProt Q9Y603 1-341)
# T7 sequence: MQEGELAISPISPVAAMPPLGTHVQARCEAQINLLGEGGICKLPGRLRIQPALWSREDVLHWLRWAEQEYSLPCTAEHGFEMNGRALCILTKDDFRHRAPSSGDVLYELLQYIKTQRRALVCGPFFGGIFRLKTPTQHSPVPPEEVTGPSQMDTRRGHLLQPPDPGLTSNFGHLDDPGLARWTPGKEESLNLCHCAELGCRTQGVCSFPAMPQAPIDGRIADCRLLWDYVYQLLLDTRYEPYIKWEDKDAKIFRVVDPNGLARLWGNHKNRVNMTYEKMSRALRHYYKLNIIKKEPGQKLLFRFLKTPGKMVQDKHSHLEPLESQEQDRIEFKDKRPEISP
# In short: as §1
# [9] = target: T8, ETV3 (Homo sapiens, UniProt P41162-2 1-143)
# T8 sequence: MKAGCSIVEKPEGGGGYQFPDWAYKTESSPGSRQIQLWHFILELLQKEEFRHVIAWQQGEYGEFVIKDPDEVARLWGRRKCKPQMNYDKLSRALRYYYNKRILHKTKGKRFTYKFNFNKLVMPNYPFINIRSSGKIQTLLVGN
# In short: as §1
# [10] = target: ETV6 (Homo sapiens, UniProt P41212 1-452)
# Sequence of ETV6 (P41212 whole entry): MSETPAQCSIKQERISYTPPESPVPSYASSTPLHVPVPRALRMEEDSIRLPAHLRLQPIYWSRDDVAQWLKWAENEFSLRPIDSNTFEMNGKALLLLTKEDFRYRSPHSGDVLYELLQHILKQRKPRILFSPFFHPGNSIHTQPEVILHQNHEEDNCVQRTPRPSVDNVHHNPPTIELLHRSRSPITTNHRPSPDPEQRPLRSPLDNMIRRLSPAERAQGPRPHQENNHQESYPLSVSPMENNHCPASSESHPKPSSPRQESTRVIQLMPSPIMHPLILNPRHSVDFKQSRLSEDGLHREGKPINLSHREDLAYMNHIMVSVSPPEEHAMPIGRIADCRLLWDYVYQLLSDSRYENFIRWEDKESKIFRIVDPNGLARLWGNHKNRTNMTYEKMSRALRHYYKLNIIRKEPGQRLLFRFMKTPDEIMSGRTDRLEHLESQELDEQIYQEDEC
# In short: as §1
sequence,measurement,setting,value
TACAGC,binding signal,[1],"1.02 fold enrichment (6-mer frequency, TF over GST control)"
same,binding signal,[2],"1.12 fold enrichment (6-mer frequency, TF over GST control)"
same,binding signal,[3],"1.16 fold enrichment (6-mer frequency, TF over GST control)"
same,binding signal,[4],"1.03 fold enrichment (6-mer frequency, TF over GST control)"
same,binding signal,[5],"1.16 fold enrichment (6-mer frequency, TF over GST control)"
same,binding signal,[6],"1.08 fold enrichment (6-mer frequency, TF over GST control)"
same,binding signal,[7],"1.1 fold enrichment (6-mer frequency, TF over GST control)"
same,binding signal,[8],"1.09 fold enrichment (6-mer frequency, TF over GST control)"
same,binding signal,[9],"1.02 fold enrichment (6-mer frequency, TF over GST control)"
same,binding signal,[10],"1.1 fold enrichment (6-mer frequency, TF over GST control)"
